Results: PubChem BioAssay (NCI)
Several values for one entry are separate records, joined by “and”; a condition that tells them apart may be missing. Identical values can stand only once. About 83,000 compounds went through this panel and 20% of them were active in at least one assay; those are over-represented in the sample as a whole.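 Cells were grown in 96-well plates and exposed to the test compound at a single concentration for 48 hours; results are reported as percent growth, with values below 10 considered active.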 A number with no mark means an inactive call. Activity calls are given as the source filed them.

These compounds were tested on HL-60(TB) leukemia (assay: NCI-60 one-dose screen, 48 h (100 = growth as untreated, 0 = no growth, -100 = all killed)). Details: 10 µM unless noted.
Work on `COc1c(F)ccc(C(=O)Nc2ccc3nc(NC(=O)C4CCCN(S(=O)(=O)c5ccc(Cl)cc5)C4)sc3c2)c1F` (configuration not stated) yielded a growth of 83.4%. `COc1cc(-c2nc3cc(Cl)c(Cl)cc3[nH]2)ccc1OCc1nnc(-c2cccs2)o1` gave a growth of 72%. `COc1cccc(COc2ccc(NC(=O)Nc3ccc(Cl)c(C(F)(F)F)c3)cc2)c1` gave a growth of 17.8%. With `COc1ccc(C2c3sc4ccc(C)cc4c3Oc3nc(N)nc(N)c32)cc1` (configuration not stated) the growth was 84.8%. `C=C1CCC2C3(C)COC(c4ccccc4F)OC3CCC2(C)C1CC(O)C1=CCOC1=O` (configuration not stated) was tested, and the growth was 70.5%. `O=C1NC(=NC23CC4CC(CC(C4)C2)C3)N/C1=C\c1ccc2ncccc2n1` was tested, and the growth was -19.1% (active). `COc1cccc(C(=O)CSc2nc(-c3ccc(OCc4ccccc4)c(OC)c3)c(C#N)c(=O)[nH]2)c1` was tested, and the growth was 97.2%. With `Cn1cc(-c2cc(N)n3nc(-c4c[nH]c5ccccc45)cc3n2)c2cc(F)ccc21` the growth was 7.1% (active). With `N/C(=N\c1nc2ccc([N+](=O)[O-])cc2s1)NC(=O)Nc1ccccc1Cl` the growth was 67.3%. `Clc1cccc(N/N=C/c2c[nH]c3ccc(Br)cc23)n1` was tested, and the growth was 5.14% (active). `O=C(Nc1ccc(Br)cc1)Nc1ccc(-c2ccc3c(c2)NC(=O)/C3=C\c2ccc[nH]2)cc1` showed a growth of 33.4%. With `COc1ccc(N=Nc2c(N)nn3c(-c4ccc(OC)c(OC)c4)ccnc23)cc1` the growth was 92%. For `Cn1cc(Nc2ncnc(-c3ccc(N4CCCC4)c(C#N)c3)n2)cn1`, the growth was 49.1%. For `COC(=O)c1c(C(=O)OC)c2ccc3c4ccccc4ccc3n2c1C(=O)OC`, the growth was 111%. With `Cc1ccc(S(=O)(=O)Nc2ccc(-c3ccc4c(c3)NC(=O)/C4=C\c3ccc[nH]3)cc2)cc1` the growth was 39.3%. In the case of `O=C1Nc2ccc(Cl)cc2/C1=C/c1ccc(OCc2ccccn2)cc1`, the growth is reported as 85%. `Cc1ccc(/C(N)=N/c2sc(-c3ccccc3)nc2-c2ccccc2)cc1` showed a growth of 87%. For `CC(C)CSc1nc(NCCc2c[nH]c3ccccc23)c(C#N)c(-c2ccccc2)n1`, the growth was 60.7%. `COc1ccc2cc([C@H](C)C(=O)N/N=C/c3ccc(Br)cc3)ccc2c1` showed a growth of 91.3%. For `COc1ccc(C(SCCNCc2cc(N(C)C)ccn2)(c2ccccc2)c2ccccc2)cc1`, the growth was -43.7% (active). `CCCSc1nnc(-c2sc3nc4ccccc4n3c2C)o1` gave a growth of 94%. `Brc1ccc(N/N=C/c2c[nH]c3ccc(Br)cc23)nc1` was tested, and the growth was -17.2% (active). For `S=c1nc(-c2ccccc2)cc(-c2cc3ccccc3nc2Cl)[nH]1`, the growth was 8.96% (active). For `O=C(NC(=S)N1CCN(c2ncnc3c2cnn3-c2ccccc2)CC1)c1ccc(Br)cc1`, the growth was 90.8%. For `CC(=O)Nc1cccc(-n2c(COc3ccc(I)cc3)nc3ccccc32)c1`, the growth was 116% and 92.8%. With `FC(F)(F)c1cc2c(Cl)ncnc2n1CCN1CCOCC1` the growth was 7.02% (active). With `CC(=O)Nc1ccc(-n2cnc3cc(-c4ccc(NS(C)(=O)=O)cc4)ccc32)cc1` the growth was 59.9%. For `C=C1CC[C@@H]2[C@]3(C)COC(c4cn[nH]c4-c4ccc(OC)cc4)O[C@@H]3CC[C@@]2(C)[C@@H]1C/C=C1/C(=O)OCC1O` (some centres not stated), the growth was 1.59% (active). For `CCCCn1c(O)c(N=Nc2nc(-c3cc4ccccc4oc3=O)cs2)c2cc(Br)ccc21`, the growth was 101%. `COc1cc(NC(=O)C(C)C)ccc1C(=O)NC(=S)Nc1ccc(S(N)(=O)=O)cc1` showed a growth of 92.5%. For `COc1ccc(/C=C/c2nc3ccccc3n3c(-c4cccc([N+](=O)[O-])c4)nnc23)cc1`, the growth was -49.3% (active). For `CC1=C(c2cc(-c3ccc(Cl)cc3)c(C#N)c(N)n2)C(c2ccccc2)NC(=S)N1` (configuration not stated), the growth was 5.3% (active). For `Oc1ccc(Cl)c(Nc2nc(SCCN3CCOCC3)nc3c2cnn3CC(Cl)c2ccc(Br)cc2)c1` (configuration not stated), the growth was -36.2% (active). `CC(=O)C1=C(C)NC(SCC(=O)Nc2ccc(S(=O)(=O)Nc3cc(C)on3)cc2)=NC1c1ccccc1` (configuration not stated) showed a growth of 100%. `O=c1[nH]c2ccc(Cl)cc2cc1CSc1nccc(-c2ccc(Cl)cc2)n1` gave a growth of 102%. Work on `CN(C)c1ccc(/C=C/C(=O)c2ccc(NC(=O)CN3C(=O)NC(C)(c4ccccc4)C3=O)cc2)cc1` (configuration not stated) yielded a growth of 47.5%. With `Cc1cccc(/C=C/c2ccc(NC(=S)NCCCCN(C)C)cc2)c1` the growth was -37.7% (active).
